Assay [1] is described as follows: Confirmatory qHTS for VERO E6 Cytotoxicity Assay: Counterscreen for SARS-CoV-2 CPE Assay (AID 1508605). Also: nearly all actives have a fitted effect of over 60% in size. Also: potency is read from the fitted curve at half-maximal effect. To be noted: cell viability luminescence; series mostly up to 20 µM. A general note: qHTS replaces the single test concentration by a dilution series.
A short description of assay [2]: Confirmatory qHTS for activators (rescue) of SARS-CoV-2 Cytopathic Effect (CPE) (AID 1508606). Also: nearly all actives have a fitted effect of over 70% in size. Also: potency is read from the fitted curve at half-maximal effect. To be noted: Vero E6 SARS-CoV-2 CPE rescue, viability luminescence; series mostly up to 20 µM.
The nature of assay [3]: Primary qHTS for Vero E6 cytotoxicity: counterscreen for inhibitors of SARS-S pseudo-typed particle cell entry (AID 1479150). Also: potency is read from the fitted curve at half-maximal effect. To be noted: cell viability; series mostly up to 57.1 µM.
Assay [4] in a line: Primary qHTS for Huh7 cytotoxicity: counterscreen for inhibitors of MERS-S pseudotyped particle cell entry (AID 1479147). To be noted: cell viability read-out; series mostly up to 57.1 µM.
A short description of assay [5]: Primary qHTS for inhibitors of MERS-S pseudo-typed particle cell entry (AID 1479149). Also: nearly all actives have a fitted effect of over 60% in size. Also: potency is read from the fitted curve at half-maximal effect. The following applies: MERS-S pseudotyped particle entry, luciferase; series mostly up to 57.1 µM.

SMILES strings stand for the structures. Results filed as inconclusive are left out. Active and inactive are the calls of the source. Calls follow the shape of the full dose curve.

In the case of `COC(=O)C1=C(C)NC(C)=C(C(=O)O[C@@H]2CCCN(Cc3ccccc3)C2)[C@@H]1c1cccc([N+](=O)[O-])c1`, in assay [1], the Potency is 11.2 µM (active). Besides, the Potency entry in assay [2] was “inactive”.

With `CCC(=O)c1ccc2c(c1)N(CCCN(C)C)c1ccccc1S2`, the Potency result in assay [3] and in assay [1] was “inactive” in each case. Further, the Potency in assay [2] is 11.2 µM (active).

In the case of `O=c1c(-c2ccccc2)c1-c1ccccc1`, the Potency result in assay [3] is “inactive”.

Regarding `O=c1[nH]c2ccccc2n1CCCN1CCN(C(c2ccccc2)c2ccccc2)CC1`, the Potency result in assay [4] and in assay [3] was “inactive” throughout. Further, the Potency in assay [2] was 11.2 µM (active).

On to `CCCCCCCCCCCCCCCC[N+](C)(C)CCN(Cc1ccc(OC)cc1)c1ncccn1`, for which the Potency in assay [5] is 10 µM (active).

As for `CCCCN(CCCC)CCC(O)c1cc2c(Cl)cc(Cl)cc2c2cc(C(F)(F)F)ccc12` (stereo not given), the Potency entry in assay [4] and in assay [3] was “inactive” in each case. Also, in assay [2], the Potency was 3.55 µM (active).

Regarding `COc1ccc(CCN2CCC(Nc3nc4ccccc4n3Cc3ccc(F)cc3)CC2)cc1`, the Potency in assay [5] was 12.6 µM (active).

Consider `CC1=CC(=O)c2ccccc2C1=O`, for which, in assay [3], the Potency result is “inactive”.

For the molecule `NC(=O)C1(N2CCCCC2)CCN(CCCN2c3ccccc3CCc3ccc(Cl)cc32)CC1`, in assay [5], the Potency is 12.6 µM (active).

For `O=C(CCCN1CCC(O)(c2ccc(Br)cc2)CC1)c1ccc(F)cc1`, the Potency result in assay [3] is “inactive”.

As to `O=C(CCC1CCN(Cc2ccccc2)CC1)c1ccc2c(c1)NCCCC2`, the Potency entry in assay [3] and in assay [1] was “inactive” each time.

Take `CN1CCCC(n2nc(Cc3ccc(Cl)cc3)c3ccccc3c2=O)CC1` (stereo not given): the Potency entry in assay [3] was “inactive”.

Regarding `CN(C(=O)CN(CCO)CC(=O)N(C)C(C)(C)Cc1ccccc1)C(C)(C)Cc1ccccc1`, the Potency entry in assay [3] was “inactive”.

Regarding `CCC(C)(C)c1ccc(CC(C)CN2C[C@@H](C)O[C@@H](C)C2)cc1` (stereo not given in full), the Potency entry in assay [3] is “inactive”.

`CCCCC1C(=O)N(c2ccccc2)N(c2ccc(O)cc2)C1=O` (stereo not given): in assay [3], the Potency was 22.4 µM (active).

As to `CC(C)OC(=O)C(C(=O)OC(C)C)=C1SC=CS1`, the Potency result in assay [5] and in assay [3] was “inactive” each time.

As for `CC1CCCCN1CCCOC(=O)c1ccc(OC2CCCCC2)cc1` (stereo not given), the Potency entry in assay [4], in assay [3] and in assay [1] was “inactive” in each case. For the same molecule, the Potency in assay [2] was 8.91 µM (active).

As for `COc1cc(N)c(Cl)cc1C(=O)NC1CCN(CCCOc2ccc(F)cc2)CC1OC` (stereo not given), the Potency entry in assay [3] is “inactive”.
